Rab9 promoter act – qHTS Assay for Rab9 Promoter Activators; Potency, µM (doses to about 9.22 µM), for inactives: top-dose activation, negative = inhibition, usual class: activators; AID 485297, 2010; Huh7 Rab9 promoter-luciferase reporter, luminescence, 24 h; actives 2.8% (n = 320,000); further: % of control where 0% means no effect; nearly all actives have a fitted effect of over 60% in size
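Luciferase signal after 10 min detection reagent at ambient indicates Rab9 promoter upregulation; stably transfected Huh7 cells were treated 24 h with compound in DMSO at 37 °C, 5% CO2.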
ELG1 genotoxic – qHTS screen for small molecules that induce genotoxicity in human embryonic kidney (HEK293T) cells expressing luciferase-tagged ELG1; HEK293T ELG1-luciferase reporter, luminescence, 16 h; actives 1.3% (n = 330,000); Potency, µM (top dose mostly 46 µM), for the others: at the highest dose activity change, positive = activation, usual class: activators; AID 504466, 2011; further: % of control where 0% means no effect; nearly all actives have a fitted effect of over 60% in size
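ELG1-luciferase HEK293T cells, 2,000/well; compound pinned in; 16 hr, 37 °C, 5% CO2; ONE-Glo, 30 min RT; luminescence on CCD imager.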
FLuc modulator – qHTS profiling assay for firefly luciferase inhibitor/activator using purifed enzyme and Km concentrations of substrates (counterscreen for miR-21 project). Luciferin 4-monooxygenase (Photinus pyralis), P08659. purified FLuc, Km substrates, luminescence inhibition. Potency, µM (top dose mostly 57.5 µM), inactives show at the highest dose activity change, negative = inhibition, most hits filed as inhibitors. actives 6.9% (n = 360,000). AID 588342, 2011;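 further: plate controls were vehicle for no effect and reference inhibitor for full effect; nearly all actives have a fitted effect of over 55% in size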
Target sequence (P08659 whole entry, looked up): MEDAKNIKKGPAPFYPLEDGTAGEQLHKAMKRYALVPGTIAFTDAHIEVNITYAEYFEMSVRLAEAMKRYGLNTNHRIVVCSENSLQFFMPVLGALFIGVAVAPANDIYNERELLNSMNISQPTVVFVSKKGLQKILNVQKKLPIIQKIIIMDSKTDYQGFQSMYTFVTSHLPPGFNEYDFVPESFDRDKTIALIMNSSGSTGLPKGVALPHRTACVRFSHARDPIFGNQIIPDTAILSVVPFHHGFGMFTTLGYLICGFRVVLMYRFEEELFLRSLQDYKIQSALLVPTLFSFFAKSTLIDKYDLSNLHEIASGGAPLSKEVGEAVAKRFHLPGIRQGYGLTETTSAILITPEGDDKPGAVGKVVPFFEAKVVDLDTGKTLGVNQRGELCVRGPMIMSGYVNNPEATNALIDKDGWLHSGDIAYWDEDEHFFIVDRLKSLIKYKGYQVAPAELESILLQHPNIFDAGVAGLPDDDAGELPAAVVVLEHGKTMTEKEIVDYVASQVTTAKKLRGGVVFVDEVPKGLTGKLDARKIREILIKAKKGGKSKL
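Biochemical qHTS of compounds, final roughly 60 µM downward over six points, against 10 nM purified firefly luciferase using Km concentrations of substrates (10 uM D-luciferin, 10 uM ATP) in Tris acetate pH 7.5 buffer; luminescence output.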
SMN2 splice up – qHTS Assay for Enhancers of SMN2 Splice Variant Expression; Potency, µM (top dose mostly 46.1 µM), without a hit: top-dose activity change, positive = activation, hits mostly activators; HEK293 SMN2-luciferase splicing reporter, luminescence, 30-36 h; actives 2.8% (n = 210,000); AID 1458, 2008; further: % of control where 0% means no effect; nearly all actives have a fitted effect of over 55% in size
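HEK293 cells carry an SMN2 […]–luciferase reporter in which exon 7 inclusion puts luciferase in frame. Cells were plated 10-12 h before compound addition, then incubated 30-36 h at 37C. ONE-Glo luminescence was read; sodium butyrate at 4.5 mM final served as control.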
NPC1 prom act – qHTS Assay for NPC1 Promoter Activators; Huh7 NPC1 promoter luciferase reporter, 24 h; Potency, µM (titrated, usually from 9.22 µM), for the others: top-dose activation, actives largely listed as activators; actives 2.4% (n = 320,000); further: % of control where 0% means no effect; nearly all actives have a fitted effect of over 60% in size
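In 1536-well qHTS, Huh7 cells harboring an NPC1 promoter–luciferase construct received compound for 24 h; activation was quantified by luminescence following luciferase reagent addition.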
An asterisk follows results filed as active; ? = inconclusive; / = no result given; [ ] = another dose, or the depositor's remark. Most compounds without a hit are left out; they make up all but 7.4% or so of the library. The call rests on the fitted dose curve; in most records, active means well fitted curve in the direction sought with a large enough effect; inconclusive means small, poorly fitted or top-dose-only effect, or another doubt; inactive means no such curve, though single readings can be large; an effect the other way counts as inactive or inconclusive. Potency means the concentration at half of the fitted maximal effect.

SMILES	Rab9 promoter act	ELG1 genotoxic	FLuc modulator	SMN2 splice up	NPC1 prom act
CCCCCCOC(=O)C1(O)CC2OC1(C)n1c3ccccc3c3c4c(c5c6ccccc6n2c5c31)C(=O)NC4 (stereo not drawn)	/	/	/	-50%	/
Cc1cc(C)n(-c2nc3ccccc3nc2Nc2ccc(Cl)cc2Cl)n1	/	/	-6%	0%	/
O=C(NC(=S)NNC(=O)c1ccccc1O)c1ccco1	1%	1%	21µM*	-9%	4%
CC(=O)c1ccc(NC(=O)c2sc3nc(C)c(C)c(C)c3c2N)cc1	0.79µM*	3.7µM*	0.48µM*	/	0.56µM*
O=C(Nc1ccccc1F)C1COc2ccccc2O1 (stereo not drawn)	0%	?	?	/	-1%
COc1ccc(/C=C2\SC(=NCc3ccccc3)NC2=O)cc1	-2%	-1%	-13%	-10%	-2%
COc1ccccc1-c1cc(-c2ccc(C)cc2)nc(SCc2nnc(-c3ccccc3)o2)c1C#N	-10%	-1%	-1%	-20%	-1%
CC(=O)Nc1nc2ccccc2[nH]1	0%	0%	-1%	20%	-5%
Cc1cc(O)c(/C=N/Nc2cccc(Cl)c2)c(=O)o1	1%	10%	15µM*	-24%	19%
Clc1cccc(-c2nc3ccccn3c2Nc2ccc3c(c2)OCCO3)c1	/	/	?	-19%	/
CCC(CC)C(=O)Nc1cccc(-c2cn3cccnc3n2)c1	/	/	-8%	/	/
Cc1ccc(C(=O)OCCc2c(C)[nH]n(-c3ccccc3)c2=O)cc1	2%	0%	13µM*	-22%	-4%
CSCC[C@H](NC(=O)[C@@H]1Cc2ccccc2CN1)C(=O)Nc1ccc2c(c1)OCCO2	?	?	15µM*	/	?
CCC(CC)C(=O)Nc1cc(-c2cn3cccnc3n2)ccc1OC	/	/	-9%	/	/
COc1ccc(Nc2cc(C)c3cc(NC(=O)c4cc(OC)cc(OC)c4)ccc3n2)cc1	/	/	-3%	/	/
Cc1ccc(N=C2NC(=O)/C(=C\c3ccc(C)s3)S2)cc1	-1%	3%	?	/	-6%
Cc1ccc(Cl)c(OCC(=O)Nc2cccnc2)c1	8%	?	15µM*	/	?
Oc1ccc(N=Nc2ccc3ccccc3c2)cc1	?	2.3µM*	1.1µM*	/	3.5µM*
Cc1cccc(NC(=O)c2sc(-n3nc(C)c(CCC(C)C)c3C)nc2C)c1	/	/	-6%	/	/
O=C1CCCCC1Sc1nnc(Nc2ccccc2)s1 (stereo not drawn)	3.2µM*	?	19µM*	10µM*	2.5µM*
Cc1cccc(NC(=O)C(=O)C2C(=O)Nc3ccccc32)c1 (stereo not drawn)	18%	4%	15µM*	/	21%
COc1ccc(Cl)cc1NC(=O)C1CCCO1 (stereo not drawn)	3%	5%	2%	/	-2%
N/C(Cc1ccc(Cl)cc1Cl)=N\OC(=O)Cc1ccccc1	-3%	0%	15µM*	8%	-1%
N/C(=N\OC(=O)c1cccc(Br)c1)c1ccc(Br)cc1	11%	12%	?	-5%	24%
Cc1ccccc1/C(N)=N/OC(=O)/C=C/c1ccccc1	?	?	?	?	25%
SMILES	Rab9 promoter act	ELG1 genotoxic	FLuc modulator	SMN2 splice up	NPC1 prom act
CC(C)c1ccccc1NC(=O)C1CN(S(=O)(=O)c2ccccc2)CCN1S(=O)(=O)c1ccccc1 (stereo not drawn)	-1%	-6%	-2%	3%	1%
c1ccc2c(c1)ncc1cccn12	13%	-8%	-3%	0%	-1%
O=C(NCc1ccco1)/C(=C\C=C\c1ccccc1)NC(=O)c1ccccc1Br	2%	-15%	27µM*	-10%	-1%
Cc1ccc(NC(=O)CN(C)Cc2nc3c(Br)cc(Br)cc3c(=O)[nH]2)cc1	3%	0%	?	-5%	-10%
COCCOC(=O)c1c(C)oc2c1cc(NS(=O)(=O)c1ccc(Cl)c(C)c1)c1ccccc12	/	/	?	-4%	/
C/C(=N\NC(=O)c1cc(C(C)C)[nH]n1)c1ccco1	2.5µM*	?	12µM*	2.8µM*	4µM*
COc1ccccc1C(=O)Nc1nnc(SCC(=O)NCC2CCCO2)s1 (stereo not drawn)	3.5µM*	?	6µM*	/	1.4µM*
Cc1ccc(OCC(=O)Nc2ccncc2)c(C)c1	4%	12%	12µM*	/	-4%
Cc1ccc(N/C=C/C(=O)c2cccs2)cc1C	3.5µM*	?	0.19µM*	2.2µM*	24%
CCc1cc(C(=O)Nc2ccc(C)cc2Br)cs1	?	?	5.4µM*	16µM*	21%
C=C(C)C1CC=C(C)/C(=N/NC(=O)COc2ccccc2Cl)C1 (stereo not drawn)	-8%	-7%	5%	-24%	1%
COC(=O)c1ccc(N=Nc2c(C)[nH]n(-c3ccccc3)c2=O)cc1	-2%	-5%	-7%	/	1%
Cc1ccc(-c2cn(-c3cccc(Cl)c3)c(S(=O)(=O)CC(=O)Nc3cccc(C)c3)n2)cc1	/	/	-13%	16µM*	/
Cn1cc(Cl)c(C(=O)N/N=C/c2ccc3c4c(cccc24)CC3)n1	1.4µM*	?	0.54µM*	/	2µM*
CN1C(=O)S/C(=C/c2ccc(OCc3cccc(C(=O)O)c3)cc2)C1=O	0.28µM*	?	2.7µM*	/	0.4µM*
O=C(O/N=C1\CCCc2ccccc21)c1cccs1	-5%	-3%	1.3µM*	0%	0%
COc1ccc(/C=C/C(=O)NCCN=C2NS(=O)(=O)c3ccccc32)cc1	-10%	-5%	15µM*	8%	-2%
O=C(Nc1nc2c(F)cccc2s1)c1ccco1	1.1µM*	7.3µM*	4.8µM*	/	1.1µM*
CCc1ccc(N=C2NC(=O)/C(=C/c3ccc(OCC(=O)O)cc3)S2)cc1	-11%	-1%	6µM*	/	2%
CC(C)Cc1nnc(NC(=O)CC(=O)Nc2ccccc2C(=O)O)s1	7%	8%	15µM*	-10%	12%
Cc1c(C(=O)/C=C/c2cccs2)oc2ccc(F)cc12	4µM*	?	0.67µM*	-14%	4µM*
Cc1cc(=O)oc2cc(OCc3ccc(C(=O)OCC(=O)Nc4ccccc4OC(F)F)cc3)ccc12	3%	4%	0%	28%	0%
CC(C)c1nnc(NC(=O)COc2ccc3ccccc3c2)s1	1%	7%	3%	/	1%
O=C(NC(=S)NNC(=O)c1ccco1)c1ccc(F)cc1	4%	7%	-11%	/	-2%
c1ccc(-c2nc(-c3ccccn3)no2)cc1	?	?	0.54µM*	0.5µM*	0.11µM*
Cc1ccc(C(=O)N/N=C2\CCc3ccccc32)c(C)c1	2.2µM*	2.3µM*	4.8µM*	0.79µM*	?
COc1ccc(C(=O)O/N=C(\N)c2ccc(OC)c(OC)c2)c(OC)c1	24%	?	?	/	24%
COC(C[C@H]1O[C@H]1[C@@H](O)[C@H](C)OCc1ccccc1)OC	-5%	3%	1%	/	0%
COc1ccc(-n2c(=S)[nH]c3cc(C(=O)NCCCN4CCOCC4)ccc3c2=O)cc1OC	-1%	-3%	1%	/	-2%
CCc1nnc(NC(=O)CSc2ccc(-c3ccc(F)cc3)nn2)s1	-3%	?	11µM*	?	2%

Screening data deposited in PubChem by National Center for Advancing Translational Sciences (NCATS).
